Source: PubChem BioAssay (NCI)
About 83,000 compounds went through this panel and 20% of them were active in at least one assay; those are over-represented in the sample as a whole.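 The endpoint reported here, percent growth, reads 100 for growth as untreated, 0 for no net growth and -100 for all cells dead.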 Values without a mark were called inactive. Calls of active or inactive are those of the source. Rule for the calls: active = growth percent below 10; inactive = the rest.

Key:
Assay in all cases: NCI-60 one-dose screen, 48 h (100 = growth as untreated, 0 = no growth, -100 = all killed)
Details in all cases: 10 µM unless noted
DU-145 prostate = test system: DU-145 prostate
K-562 leukemia = test system: K-562 leukemia
MALME-3M melanoma = test system: MALME-3M melanoma
MDA-MB-231 breast = test system: MDA-MB-231 breast
RXF 393 renal = test system: RXF 393 renal
SF-268 CNS = test system: SF-268 CNS
SF-295 CNS = test system: SF-295 CNS
SF-539 CNS = test system: SF-539 CNS
UACC-257 melanoma = test system: UACC-257 melanoma
M14 melanoma = test system: M14 melanoma
HCT-15 colon = test system: HCT-15 colon
HT29 colon = test system: HT29 colon
SNB-75 CNS = test system: SNB-75 CNS
SNB-19 CNS = test system: SNB-19 CNS
U251 CNS = test system: U251 CNS
PC-3 prostate = test system: PC-3 prostate
SK-MEL-5 melanoma = test system: SK-MEL-5 melanoma
UACC-62 melanoma = test system: UACC-62 melanoma
LOX IMVI melanoma = test system: LOX IMVI melanoma
SK-MEL-28 melanoma = test system: SK-MEL-28 melanoma

Structure (SMILES) | growth (DU-145 prostate) [%] | growth (K-562 leukemia) | growth (MALME-3M melanoma) | growth (MDA-MB-231 breast) | growth (RXF 393 renal) | growth (SF-268 CNS) [%] | growth (SF-295 CNS) | growth (SF-539 CNS) | growth (UACC-257 melanoma) | growth (M14 melanoma) | growth (HCT-15 colon) | growth (HT29 colon) | growth (SNB-75 CNS) | growth (SNB-19 CNS) [%] | growth (U251 CNS) | growth (PC-3 prostate) | growth (SK-MEL-5 melanoma) | growth (UACC-62 melanoma) | growth (LOX IMVI melanoma) | growth (SK-MEL-28 melanoma) [%]
O=[N+]([O-])c1cc(F)c2cccnc2c1O | 121 | 109% | 103% | 99.5% | 148% | 106 | 110% | 91% | 115% | 88.5% | 92.1% | 111% | 86% | 93 | 91.9% | 96.6% | 90.2% | 92.9% | 84.7% | 135
O=c1cc(N2CCOCC2)oc2c(-c3ccc4c(c3)OCCO4)csc12 | 22.8 | 25.6% | -3.44% (active) | 20.3% | -22.5% (active) | 29.8 | 0.878% (active) | 3.65% (active) | 18.6% | 12.3% | 16.9% | 10.8% | -16.6% (active) | 25.6 | 31.2% | 21.8% | -7.05% (active) | -1.9% (active) | 10.3% | 22.3
COc1ccc2[nH]cc(C(c3ccc(Cl)cc3)N3CCCC3)c2c1 (stereo not given) | 101 | 90.2% | 72.8% | 94.6% | 82.9% | 92.5 | 94% | 98.2% | 91.9% | 95% | 89.7% | 102% | 90% | 105 | 92% | 74.8% | 88.5% | 92.5% | 90.7% | 111
CCCCn1c(C)nc2ccc(Nc3nc(Cl)nc4nc[nH]c34)cc21 | 80.3 | 69.8% | 78.1% | 64.8% | 62.9% | 76 | 76.3% | 79.9% | 92.5% | 68.3% | 82.6% | 79.9% | 62.8% | 90.5 | 74.5% | 36.3% | 63.6% | 69.8% | 90.2% | 94.3
CN(C)CCOc1nc2c3ccncc3cc(-c3cccc(Cl)c3)c2c2cnccc12 | 30.7 | -34.7% (active) | 40.1% | 24% | 1.01% (active) | 35.1 | 31.6% | 32% | 47.3% | 26% | 22.1% | 17% | 39.8% | 28.4 | 28% | 30.1% | 10.8% | 24.6% | 5.79% (active) | 13.3
Clc1ccc2c(c1)-n1cccc1C(c1ccc3ccccc3c1)=NC2 | 115 | 49.4% | 97.8% | 120% | 96.1% | 109 | 80.6% | 103% | 100% | 87.8% | 77.2% | 74.1% | 83.2% | 79.1 | 95.6% | 79.8% | 95.8% | 78.3% | 112% | 100
N#Cc1ccc(NC(=O)Nc2nc3ccc(OC(F)(F)F)cc3s2)cc1 | 23.1 | 1.23% (active) | -7.94% (active) | -18.4% (active) | 21.9% | 21.1 | -25.8% (active) | 7.97% (active) | -20.7% (active) | 5.97% (active) | 0.568% (active) | -3.66% (active) | -8.15% (active) | 15.1 | 4.34% (active) | 2.88% (active) | -53.3% (active) | 2.82% (active) | 1.35% (active) | 19.3
